From ChEMBL document CHEMBL3988442, “University of Dundee, Small-Polar-MMV Screening Library” (2021)
For some assays here: Entries with a potency or affinity are not part of this list.

What was measured:
Set-up in all cases: scale not given: direction of the effect not stated beside the values
[1] = biological target: Protein translocase subunit SecA (Escherichia coli (strain K12)) (UniProt P10408); test: Assay to Identify E. coli SecA ATPase Inhibitors; format: functional; details: 30 µM
[2] = biological target: T1, Ubiquitin-activating enzyme e1, putative (Leishmania donovani (strain BPK282A1)) (UniProt E9BSI1); test: Leishmania donovani Ubiquitin Activating Enzyme (LdE1); format: functional; details: 30 µM
T1 sequence (whole entry): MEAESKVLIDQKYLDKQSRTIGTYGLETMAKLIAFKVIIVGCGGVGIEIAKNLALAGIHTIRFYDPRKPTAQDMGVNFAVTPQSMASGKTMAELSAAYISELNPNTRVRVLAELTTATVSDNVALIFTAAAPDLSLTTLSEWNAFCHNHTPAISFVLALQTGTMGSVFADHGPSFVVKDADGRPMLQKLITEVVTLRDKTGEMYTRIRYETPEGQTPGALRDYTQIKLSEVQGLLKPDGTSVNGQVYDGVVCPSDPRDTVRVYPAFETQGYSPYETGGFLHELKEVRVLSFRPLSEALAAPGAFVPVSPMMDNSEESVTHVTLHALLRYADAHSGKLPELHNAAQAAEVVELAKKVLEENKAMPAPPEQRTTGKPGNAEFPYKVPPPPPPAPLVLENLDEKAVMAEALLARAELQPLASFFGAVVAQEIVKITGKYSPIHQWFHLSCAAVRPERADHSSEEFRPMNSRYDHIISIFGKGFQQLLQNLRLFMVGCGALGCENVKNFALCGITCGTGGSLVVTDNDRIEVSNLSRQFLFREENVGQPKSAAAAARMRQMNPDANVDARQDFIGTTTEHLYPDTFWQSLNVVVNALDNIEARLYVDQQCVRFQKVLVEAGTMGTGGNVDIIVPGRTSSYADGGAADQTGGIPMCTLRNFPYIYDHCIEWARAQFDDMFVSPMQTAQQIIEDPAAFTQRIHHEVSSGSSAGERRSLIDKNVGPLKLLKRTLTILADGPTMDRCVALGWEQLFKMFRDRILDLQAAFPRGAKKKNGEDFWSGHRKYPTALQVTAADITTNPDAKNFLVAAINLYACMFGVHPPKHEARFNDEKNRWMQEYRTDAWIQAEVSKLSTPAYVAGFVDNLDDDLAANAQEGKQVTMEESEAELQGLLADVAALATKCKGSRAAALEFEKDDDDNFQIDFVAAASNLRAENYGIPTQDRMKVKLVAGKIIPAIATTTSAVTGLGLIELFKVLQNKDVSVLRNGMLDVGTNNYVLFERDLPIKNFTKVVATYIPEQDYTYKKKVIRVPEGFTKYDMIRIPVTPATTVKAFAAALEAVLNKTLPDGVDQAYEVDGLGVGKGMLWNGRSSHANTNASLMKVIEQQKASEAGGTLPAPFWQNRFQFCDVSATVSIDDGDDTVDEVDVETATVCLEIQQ

[3] = biological target: Sialic acid-binding Ig-like lectin 9 (Homo sapiens) (UniProt Q9Y336); test: Hs-Siglec9 ALPHAscreen SOP 20170721; details: 10 µM
[4] = test system: Trypanosoma cruzi; test: Trypanosoma cruzi phosphomannomutase and mannose-1-phosphate guanylyltransferase assay; format: functional; details: 10 µM
[5] = biological target: T2, Arginase-2, mitochondrial (Homo sapiens) (UniProt P78540); test: in vitro enzyme assay to detect the production of urea directly proportional to the activity of Arginase II; format: functional; details: 33.3 µM; further: in the data most compounds retested in dose-response had high values
T2 sequence (whole entry): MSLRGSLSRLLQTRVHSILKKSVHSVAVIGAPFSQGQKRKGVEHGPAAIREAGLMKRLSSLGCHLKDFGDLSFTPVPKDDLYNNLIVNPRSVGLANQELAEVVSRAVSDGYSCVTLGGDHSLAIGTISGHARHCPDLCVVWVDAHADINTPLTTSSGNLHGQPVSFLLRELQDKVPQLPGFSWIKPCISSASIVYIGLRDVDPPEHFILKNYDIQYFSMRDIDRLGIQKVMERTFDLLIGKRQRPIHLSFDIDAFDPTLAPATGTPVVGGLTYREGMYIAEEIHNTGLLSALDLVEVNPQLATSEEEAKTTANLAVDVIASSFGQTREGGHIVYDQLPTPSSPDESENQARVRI

[6] = biological target: T3, Proteasome subunit beta (Trypanosoma cruzi) (UniProt O96673); test: Trypanosoma cruzi proteasome chymotrypsin-like activity (TcProtChymo) assay.; further: in the data most compounds retested in dose-response had high values; format: functional; details: 9.37 µM
T3 sequence (whole entry): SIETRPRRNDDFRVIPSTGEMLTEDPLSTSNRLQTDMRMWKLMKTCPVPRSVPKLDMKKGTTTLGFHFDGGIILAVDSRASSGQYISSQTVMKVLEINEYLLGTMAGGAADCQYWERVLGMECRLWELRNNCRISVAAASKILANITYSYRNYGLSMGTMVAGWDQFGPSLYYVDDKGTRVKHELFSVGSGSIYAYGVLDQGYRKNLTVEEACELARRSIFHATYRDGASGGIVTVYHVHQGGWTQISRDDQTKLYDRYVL

[7] = organism: Homo sapiens; test: To identify inhibition of the IFN signalling (Jak-Stat) pathway via expression of an eGFP reporter gene under the control of an IFN-stimulated response element (ISRE) containing MxA promoter.; format: functional; details: 30 µM
[8] = biological target: T4, Tyrosyl-tRNA synthetase, putative (Trypanosoma cruzi (strain CL Brener)) (UniProt Q4DSP6); test: Trypanosoma cruzi tyrosyl tRNA synthetase (TcYRS) _High Tyrosine SOP; format: functional; details: 30 µM; further: in the data most compounds retested in dose-response had high values
T4 sequence (whole entry): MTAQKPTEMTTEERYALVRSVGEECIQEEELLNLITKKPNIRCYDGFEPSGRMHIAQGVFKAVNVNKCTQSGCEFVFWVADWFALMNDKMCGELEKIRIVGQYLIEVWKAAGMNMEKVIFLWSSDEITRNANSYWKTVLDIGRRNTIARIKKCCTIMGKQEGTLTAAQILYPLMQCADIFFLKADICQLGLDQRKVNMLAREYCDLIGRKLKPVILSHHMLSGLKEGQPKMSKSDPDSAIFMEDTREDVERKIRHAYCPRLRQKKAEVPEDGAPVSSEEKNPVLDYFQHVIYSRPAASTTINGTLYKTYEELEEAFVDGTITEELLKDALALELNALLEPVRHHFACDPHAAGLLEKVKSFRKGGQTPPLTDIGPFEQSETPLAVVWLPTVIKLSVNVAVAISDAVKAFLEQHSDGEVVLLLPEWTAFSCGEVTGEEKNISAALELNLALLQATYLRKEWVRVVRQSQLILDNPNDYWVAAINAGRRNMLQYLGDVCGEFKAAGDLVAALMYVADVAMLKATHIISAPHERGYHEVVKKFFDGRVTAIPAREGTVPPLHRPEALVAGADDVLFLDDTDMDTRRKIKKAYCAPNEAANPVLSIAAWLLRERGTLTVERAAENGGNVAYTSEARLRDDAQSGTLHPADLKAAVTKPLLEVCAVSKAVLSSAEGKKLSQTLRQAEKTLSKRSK

[9] = biological target: T4, Tyrosyl-tRNA synthetase, putative (Trypanosoma cruzi (strain CL Brener)); test: Trypanosoma cruzi tyrosyl tRNA synthetase (TcYRS) SOP; format: functional; details: 30 µM
[10] = biological target: Chromo domain-containing protein 1 (Saccharomyces cerevisiae (strain ATCC 204508 / S288c) (Baker's yeast)) (UniProt P32657); test: ScCHD-1 Enzyme Inhibition Assay; format: functional; details: 30 µM; further: in the data most compounds retested in dose-response had high values
Chain of Chromo domain-containing protein 1 (Saccharomyces cerevisiae (strain ATCC 204508 / S288c) (Baker's yeast)) (P32657 whole entry, the tested form may be a part): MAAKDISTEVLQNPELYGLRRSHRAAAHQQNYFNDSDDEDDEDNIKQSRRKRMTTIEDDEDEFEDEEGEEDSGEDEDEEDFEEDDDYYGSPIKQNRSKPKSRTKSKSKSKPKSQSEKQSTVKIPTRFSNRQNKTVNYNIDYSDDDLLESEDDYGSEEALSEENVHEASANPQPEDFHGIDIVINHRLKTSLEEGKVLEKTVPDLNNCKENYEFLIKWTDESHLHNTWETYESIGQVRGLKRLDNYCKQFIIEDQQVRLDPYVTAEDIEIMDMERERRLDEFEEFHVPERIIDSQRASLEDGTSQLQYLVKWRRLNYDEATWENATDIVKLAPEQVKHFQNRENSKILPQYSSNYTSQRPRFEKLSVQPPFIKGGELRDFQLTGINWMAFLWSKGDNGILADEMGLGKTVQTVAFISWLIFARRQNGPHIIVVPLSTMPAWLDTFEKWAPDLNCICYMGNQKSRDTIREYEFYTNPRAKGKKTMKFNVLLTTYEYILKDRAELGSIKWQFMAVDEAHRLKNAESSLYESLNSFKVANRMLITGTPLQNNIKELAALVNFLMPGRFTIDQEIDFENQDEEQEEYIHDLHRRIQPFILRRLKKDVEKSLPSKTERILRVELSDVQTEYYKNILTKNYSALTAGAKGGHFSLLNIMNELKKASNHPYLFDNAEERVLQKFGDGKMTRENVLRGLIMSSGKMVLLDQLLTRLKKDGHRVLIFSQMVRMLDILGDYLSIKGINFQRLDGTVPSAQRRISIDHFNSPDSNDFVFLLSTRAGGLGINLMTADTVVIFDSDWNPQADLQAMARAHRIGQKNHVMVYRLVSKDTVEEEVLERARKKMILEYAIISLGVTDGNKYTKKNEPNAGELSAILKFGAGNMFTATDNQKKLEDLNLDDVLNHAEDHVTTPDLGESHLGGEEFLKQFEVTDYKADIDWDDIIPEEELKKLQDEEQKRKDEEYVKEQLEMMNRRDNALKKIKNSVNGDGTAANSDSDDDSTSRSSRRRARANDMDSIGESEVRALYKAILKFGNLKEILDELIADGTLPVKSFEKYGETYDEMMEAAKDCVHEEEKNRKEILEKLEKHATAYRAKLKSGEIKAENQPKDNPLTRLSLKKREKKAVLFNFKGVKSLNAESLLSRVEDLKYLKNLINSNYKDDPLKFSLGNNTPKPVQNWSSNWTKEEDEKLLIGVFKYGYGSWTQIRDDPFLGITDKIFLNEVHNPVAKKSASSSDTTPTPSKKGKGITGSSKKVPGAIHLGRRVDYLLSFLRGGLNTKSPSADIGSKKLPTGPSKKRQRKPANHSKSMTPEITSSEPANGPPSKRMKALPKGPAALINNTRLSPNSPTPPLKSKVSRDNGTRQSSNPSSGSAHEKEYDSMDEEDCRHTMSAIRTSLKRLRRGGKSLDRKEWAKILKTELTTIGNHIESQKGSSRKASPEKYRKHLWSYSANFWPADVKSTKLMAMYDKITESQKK

Chain of Protein translocase subunit SecA (Escherichia coli (strain K12)) (P10408 whole entry): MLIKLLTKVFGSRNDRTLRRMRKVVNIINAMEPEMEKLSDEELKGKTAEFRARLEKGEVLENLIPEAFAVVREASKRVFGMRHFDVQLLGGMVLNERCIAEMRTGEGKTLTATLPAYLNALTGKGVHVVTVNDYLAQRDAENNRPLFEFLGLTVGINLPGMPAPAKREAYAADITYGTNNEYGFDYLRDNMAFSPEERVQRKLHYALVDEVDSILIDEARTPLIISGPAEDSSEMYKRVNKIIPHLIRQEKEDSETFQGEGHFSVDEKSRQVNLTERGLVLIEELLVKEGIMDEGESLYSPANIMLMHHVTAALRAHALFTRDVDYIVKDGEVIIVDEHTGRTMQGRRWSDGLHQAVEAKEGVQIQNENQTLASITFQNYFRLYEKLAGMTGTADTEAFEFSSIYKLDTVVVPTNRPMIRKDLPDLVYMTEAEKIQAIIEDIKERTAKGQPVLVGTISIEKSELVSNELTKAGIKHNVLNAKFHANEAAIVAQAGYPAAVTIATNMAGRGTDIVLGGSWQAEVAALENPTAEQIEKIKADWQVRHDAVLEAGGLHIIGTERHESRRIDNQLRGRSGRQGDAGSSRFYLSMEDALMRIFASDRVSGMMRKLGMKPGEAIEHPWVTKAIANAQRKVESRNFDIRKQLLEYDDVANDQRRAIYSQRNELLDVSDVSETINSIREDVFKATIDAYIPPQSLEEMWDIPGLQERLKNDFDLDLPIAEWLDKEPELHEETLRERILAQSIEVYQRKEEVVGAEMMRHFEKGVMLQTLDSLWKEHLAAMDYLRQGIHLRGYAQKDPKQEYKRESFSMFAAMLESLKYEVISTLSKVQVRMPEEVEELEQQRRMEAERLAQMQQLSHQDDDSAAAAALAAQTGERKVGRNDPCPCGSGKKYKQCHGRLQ
Chain of Sialic acid-binding Ig-like lectin 9 (Homo sapiens) (Q9Y336 whole entry): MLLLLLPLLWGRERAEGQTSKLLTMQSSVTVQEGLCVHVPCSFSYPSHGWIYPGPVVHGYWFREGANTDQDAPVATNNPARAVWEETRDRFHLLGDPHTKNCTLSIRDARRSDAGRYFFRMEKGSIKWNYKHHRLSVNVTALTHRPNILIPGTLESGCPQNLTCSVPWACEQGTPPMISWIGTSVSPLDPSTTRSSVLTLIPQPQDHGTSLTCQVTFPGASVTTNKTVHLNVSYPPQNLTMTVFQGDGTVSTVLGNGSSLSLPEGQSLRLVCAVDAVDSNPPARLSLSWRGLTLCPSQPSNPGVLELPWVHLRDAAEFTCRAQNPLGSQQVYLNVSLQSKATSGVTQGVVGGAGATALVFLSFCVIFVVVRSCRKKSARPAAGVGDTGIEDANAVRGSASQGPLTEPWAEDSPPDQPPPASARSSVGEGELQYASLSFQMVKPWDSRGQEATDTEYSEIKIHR

| Compound | Percent Effect [1] | Percent Effect [2] | Percent Effect [3] | Percent Effect [4] | Percent Effect [5] | Percent Effect [6] | Percent Effect [7] | Percent Effect [8] | Percent Effect [9] | Percent Effect [10] |
| --- | --- | --- | --- | --- | --- | --- | --- | --- | --- | --- |
| Cn1ccnc1CN1CCCC1c1noc(C2CC2)n1 (stereo not given) | -1.78% | 0% | -0.931% | 0% | 1.33% | 6.19% | -3.87% | 5.79% | 10.3% | -4.32% |
| COC(=O)C1CCN(C(=O)c2ccc(C)c(NS(C)(=O)=O)c2)CC1 | -9.4% | -5.41% | -2.25% | -3.2% | -3.85% | 8.9% | -0.867% | 1.6% | 2.44% | 5.38% |
| Cc1cccc(CN2C(=O)CCC23CCN(c2ncc(F)cn2)CC3)n1 | -5.56% | 16.9% | -3.32% | -1.13% | 5.02% | 0.258% | -16% | 11.6% | 15% | -8.12% |
| CN(CC1CCCCC1)C(=O)c1ccc(-n2ncc(C#N)c2N)cc1 | -0.675% | 2.6% | -3.53% | -9.33% | -9.22% | 7.37% | 48.7% | 4.9% | 16.5% | -3.77% |
| CC(C)(C)n1ncc2c1NC(=O)CC2c1ccsc1 (stereo not given) | -1.95% | 2.7% | -2.29% | -7.47% | 5.94% | 13.2% | 15.1% | 4.79% | 9.76% | -1.82% |
| Cc1cc(CN(C)C(=O)c2ccnc(N(C)C)c2)no1 | -2.33% | 8% | 1.08% | -5.82% | 2.22% | 4.67% | 9.46% | 3.68% | 10.3% | -13.6% |
| Cc1[nH]c2ccccc2c1-c1ccnc(NC[C@H](O)CO)n1 | -3.38% | 5.33% | -5% | -8.23% | -5.32% | 8.23% | 23.4% | -1.58% | -7.69% | -13.5% |
| COc1ncccc1CNC(=O)c1cccnc1O | -1.81% | 12.8% | -3.2% | 5.35% | 1.23% | 8.79% | -10.7% | 11% | 22.9% | -2.93% |
| Cc1ccoc1-c1nnc(CN2CCCC(Cn3cncn3)C2)o1 (stereo not given) | -4.32% | 0% | 3.64% | 2.54% | 7.38% | -8.45% | 14.1% | 3.35% | 1.21% | -1.2% |
| Cc1cnn(CC2CCCN2CC(=O)Nc2cc(C(C)(C)C)no2)c1 (stereo not given) | -3.74% | 13% | 2.37% | 3.73% | -0.615% | 6.84% | 2.79% | 7.84% | 28.2% | -8.5% |
| Nc1nccc(-c2c[nH]nc2C2CCCCC2)n1 | 1.44% | 10.7% | -1.99% | -6.83% | 3.1% | 17.9% | 99.6% | 1.58% | 0% | -6.8% |
| Cn1nc2c(cc1=O)CN(Cc1nc(C(C)(C)C)no1)CC2 | -2.61% | 29.3% | 6.04% | 1.41% | 4.88% | 6.19% | 21.4% | 1.58% | 2.56% | -14.7% |
| COCc1nc(C(=O)NS(=O)(=O)c2ccc(C)s2)cs1 | -1.18% | -5.13% | -1.4% | -5.35% | 6.56% | -7.25% | 18.7% | 1.44% | 1.21% | -0.772% |
| CC(O)CN1CCC(CNCc2ccccc2Br)CC1 (stereo not given) | -0.126% | 10.3% | -8.9% | 11.4% | 1.23% | 10.2% | 8.18% | 4.31% | 20.5% | -5.01% |
| O=C1NCCN(CC2CC2)C12CCN(Cc1ccco1)CC2 | -2.83% | 9.09% | -15.9% | -9.45% | 2.83% | 18.8% | 10.4% | 2.63% | -2.56% | -3.23% |
| CCn1c(Cn2cncn2)nnc1C1CCN(Cc2ccc(C)o2)CC1 | -6.62% | 5.41% | 5.22% | 3.78% | 2.45% | 9.07% | 5.52% | 4.79% | 14.6% | -3.96% |
| Cc1cnc(CN2CCCC2c2noc(C)n2)cn1 (stereo not given) | -3.01% | -2.67% | -1.58% | 0.602% | 0.444% | 14.5% | -11.3% | 11.1% | 12.8% | -6.87% |
| CN(Cc1ccccc1)CC(O)Cn1cnc2c(cnn2C)c1=O (stereo not given) | -1.52% | 17.9% | -4.11% | 4.79% | 2.46% | 10.5% | -1.98% | 7.18% | 22.9% | -3.86% |
| Cc1ccc(Cl)cc1N1CCC(CNC(=O)CC(F)(F)F)C1 (stereo not given) | -3.87% | -2.56% | -7.65% | -2.54% | 1.23% | 7.25% | 38.9% | -0.478% | -3.61% | 0.808% |
| CCc1nccn1-c1cncc(C2CCCN2Cc2ccc(F)cc2)n1 (stereo not given) | -7.77% | 4% | 1.71% | 1.97% | 0.443% | -0.328% | 35.7% | 4.23% | 5% | -27.1% |
| Cn1ccc(C(=O)NCc2cccc(NC(=O)C3CCC3)c2)cc1=O | -3.75% | 26% | 5.5% | 4.48% | -1.84% | 12.3% | 12% | 2.94% | 21.2% | -9.82% |
| COc1cccc(CNc2cnn(C)c(=O)c2Cl)c1 | -6.48% | 0% | 3.58% | -1.21% | 6.65% | 3.48% | 55.5% | 2.63% | 5.13% | -5.75% |
| COc1c(C2CCCN2C(=O)c2cncnc2C)c(C)nn1C (stereo not given) | 0.687% | 20.8% | 0.3% | -7.46% | -3.48% | 18.8% | 21.6% | 3.92% | 9.41% | -6.48% |
